GLS inh: inhibitors of human glutaminase (GLS) | GLS enzymatic activity, qHTS titration | Potency, µM (titrated, usually from 45.5 µM), hits mostly inhibitors | hit rate 0.21% among 410,000 | AID 624170
Target sequence (O94925 whole entry, looked up): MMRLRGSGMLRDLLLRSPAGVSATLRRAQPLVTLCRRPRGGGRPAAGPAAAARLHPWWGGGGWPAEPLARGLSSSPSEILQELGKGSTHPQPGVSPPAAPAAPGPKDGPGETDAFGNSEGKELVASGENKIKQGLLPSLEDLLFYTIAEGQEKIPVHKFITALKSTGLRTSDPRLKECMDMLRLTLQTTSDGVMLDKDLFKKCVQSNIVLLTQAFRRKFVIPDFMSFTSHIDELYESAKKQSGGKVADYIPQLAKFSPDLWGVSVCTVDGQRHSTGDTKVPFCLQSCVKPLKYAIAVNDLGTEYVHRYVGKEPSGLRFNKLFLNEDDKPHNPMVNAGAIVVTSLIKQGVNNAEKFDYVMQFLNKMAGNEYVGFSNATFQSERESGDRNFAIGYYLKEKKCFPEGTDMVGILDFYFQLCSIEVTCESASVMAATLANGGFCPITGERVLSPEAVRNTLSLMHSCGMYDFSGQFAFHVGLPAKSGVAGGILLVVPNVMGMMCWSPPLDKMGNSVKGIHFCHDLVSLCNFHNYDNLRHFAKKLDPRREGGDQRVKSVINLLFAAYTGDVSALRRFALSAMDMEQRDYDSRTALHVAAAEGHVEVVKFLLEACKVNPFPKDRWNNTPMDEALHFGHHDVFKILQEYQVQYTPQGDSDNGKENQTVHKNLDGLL
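Human kidney-isoform GLS in 45 mM KH2PO4 pH 8.2, 0.02% Tween-20, with compound, started with 1mM L-Glutamine (added stock). Glutamate oxidase/HRP/Amplex red coupled fluorescence read at start and after 30 min at RT.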
Vif-A3G inh: blocks the Vif interaction with human APOBEC3G; hit rate 0.076% among 410,000; HeLa A3G-eYFP + Vif (tagged APOBEC3G with the HIV-1 protein that degrades it), YFP fluorescence, overnight; Potency, µM (series often up to 46.1 µM), usual class: inhibitors; AID 602310; note: nearly all actives have a fitted effect of over 60% in size
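Read-out is eYFP fluorescence (Ex 488/Em 500-530) from Vif-expressing HeLa A3G-eYFP cells; more signal means A3G escaped Vif-mediated degradation. Cells plated overnight, compound pinned in, incubated overnight at 37 deg C.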
PINK1 expr mod: PINK1 expression modulation | PINK1 immunofluorescence, high-content cytometry, 24 h | hit rate 0.2% among 410,000 | AID 624263 | Potency, µM (doses to about 76.6 µM), actives largely listed as activators; active = well fitted activation curve with a large enough effect; inconclusive = small, poorly fitted or top-dose-only effect; cell line not stated here; note: nearly all actives have a fitted effect of over 65% in size
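Stable cell line treated 24 h with compounds at 5 concentrations (CCCP controls), then fixed and immunostained for PINK1 plus nuclear and cell stains; PINK1 immunofluorescence quantified by laser-scanning microplate cytometry.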
Epigenetic reg: epigenetic control regulation, reporter derepression | murine LDR cells, GFP reporter derepression, 30 h | Potency, µM (top dose mostly 53.9 µM), most hits filed as activators | hit rate 0.2% among 280,000 | AID 1865; note: nearly all actives have a fitted effect of over 60% in size
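Murine LDR cells bearing a silenced CMV-driven GFP reporter were exposed to compound for 30 h at 37 C. After PBS washes, GFP-positive cells (20-120 um objects) counted by laser-scanning microplate cytometry.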
Vif-APOBEC3F blk: inhibitors of Vif-A3F interaction; HeLa A3F-eYFP + Vif (tagged APOBEC3F with the HIV-1 protein that degrades it), YFP fluorescence increase; Potency, µM (doses to about 46.1 µM); hit rate 0.2% among 390,000; note: nearly all actives have a fitted effect of over 65% in size
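HeLa cells stably expressing A3F-eYFP plus Vif, plated and incubated overnight at 37 deg C, then exposed to compounds overnight at 37 deg C. Blocked degradation read as raised yellow fluorescence (Ex 488/Em 500-530).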
Large screens that a line does not name were inactive; ! = not active in a repeat. An excerpt weighted towards active compounds, which were near 0.7% of everything screened. Unless noted, calls come from the whole dose curve; as a rule, active = well fitted curve in the direction sought with a large enough effect; inconclusive = small, poorly fitted or top-dose-only effect, or another doubt; inactive = no such curve, though single readings can be large; an effect the other way counts as inactive or inconclusive.

Cn1nnnc1SCC1=C(C(=O)O)N2C(=O)[C@@H](NC(=O)[C@H](OC=O)c3ccccc3)[C@H]2SC1	GLS inh 22µM (no result: Vif-A3G inh, PINK1 expr mod, Epigenetic reg, Vif-APOBEC3F blk)
CC(C)CC1=C/C(=C/c2ccc(-c3ccccc3)o2)C(=O)O1	GLS inh 11.2µM
COc1ccc2nc(N3C(=O)/C(=C/c4ccc(Cl)cc4)NC3=S)sc2c1	PINK1 expr mod 22.4µM, Epigenetic reg inconclusive, Vif-APOBEC3F blk inconclusive
Cc1cc(Cl)ccc1N1C(=O)CC(NNC(=O)c2cccnc2)C1=O (stereo not drawn)	GLS inh 7.08µM
O=C(NCC1Cc2cccc(-c3cncnc3)c2O1)C1CC1 (stereo not drawn)	none (no result: GLS inh, Vif-A3G inh, Epigenetic reg, Vif-APOBEC3F blk)
Cc1ccc(-c2nc3ncccc3o2)cc1NC(=O)c1ccc([N+](=O)[O-])o1	Vif-APOBEC3F blk 22.4µM (no result: Epigenetic reg)
O=C(CN1C(=O)/C(=C/c2ccco2)SC1=S)Nc1ccc(C(=O)O)c(O)c1	GLS inh 22.4µM (no result: Epigenetic reg)
CN(C)c1ccc(/C=N/OC(=O)Nc2ccccc2)cc1	none (no result: Epigenetic reg)
O=C(CCC(=O)Nc1ccc(F)cc1)N/N=C/c1ccc(O)cc1O	none
COC(=O)[C@H]1[C@H]2C[C@@H]3c4[nH]c5cc(OC)ccc5c4CCN3C[C@H]2C[C@@H](OC(=O)c2cc(OC)c(OC)c(OC)c2)[C@@H]1OC	Epigenetic reg 22.4µM, Vif-APOBEC3F blk inconclusive
CSc1nsc(/C=C/Nc2ccc(Cl)cc2)c1C#N	Vif-A3G inh inconclusive, Epigenetic reg inconclusive, Vif-APOBEC3F blk inconclusive
CC1(C)Cc2c(cnn2-c2ccc(F)cc2)C(NC(=O)C2=NNC(=O)CC2)C1 (stereo not drawn)	GLS inh 15.8µM (no result: Epigenetic reg)
O=Cc1c2[nH]c3ccccc3c2cc2[nH]c3ccccc3c12	Epigenetic reg 12.6µM! (no result: GLS inh, Vif-A3G inh, PINK1 expr mod, Vif-APOBEC3F blk)
Cn1c(=O)c2c(nc(SCC(=O)N3c4ccccc4CCc4ccccc43)n2C)n(C)c1=O	PINK1 expr mod 10µM
Cc1ccnc(NC(=S)NC(=O)/C=C/c2ccco2)c1	Vif-A3G inh 7.94µM
CCCCCCSc1cccc(-c2nc3cc(C)ccn3c2NC2CCCCC2)c1	PINK1 expr mod inconclusive (no result: Epigenetic reg)
COc1ccc(CN2CCOc3c(O)cc(-c4cc(C)c5ccc(F)cc5n4)cc3C2)c(O)c1	none (no result: GLS inh, Vif-A3G inh, Epigenetic reg, Vif-APOBEC3F blk)
O=C(N/N=C/c1cn(Cc2cccc(F)c2)c2ccccc12)c1cc(O)cc(O)c1	GLS inh 2.51µM (no result: Epigenetic reg)
O=C(NNC(=S)Nc1cccc(C(F)(F)F)c1)c1cccc(Cl)c1	GLS inh inconclusive, PINK1 expr mod 15.8µM
Cc1ccc(C(=O)Nc2cccc(-c3nc(CNC(=O)[C@@H]4C[C@@H](C)NC(=S)N4)c(C)o3)c2)s1	none (no result: GLS inh, Vif-A3G inh, Epigenetic reg, Vif-APOBEC3F blk)
COCc1nc2ccccc2n1Cc1ccccc1	none
COc1cc2c3nnc(-c4ccccc4)c-3cn(Cc3ccccc3F)c2cc1OC	Vif-A3G inh inconclusive, PINK1 expr mod inconclusive, Epigenetic reg inconclusive, Vif-APOBEC3F blk inconclusive
Cc1ccn2c(NC3CCCCC3)c(-c3ccc(SC4CCCCC4)cc3)nc2c1	PINK1 expr mod inconclusive (no result: Vif-A3G inh, Epigenetic reg, Vif-APOBEC3F blk)
COC(=O)C1CCN(Cc2ccc3c(c2)CN(C(=O)c2cc(C4CC4)on2)CCO3)CC1	none (no result: GLS inh, Vif-A3G inh, Epigenetic reg, Vif-APOBEC3F blk)
[2H]c1c([2H])c([2H])c2c([nH]c(=S)n2C2CCN(CCCC(=O)c3ccc(F)cc3)CC2)c1[2H]	none (no result: Vif-A3G inh, PINK1 expr mod, Epigenetic reg, Vif-APOBEC3F blk)
CCN(CC)C(=O)Cn1c(=O)n(CCc2ccccc2)c(=O)c2ccccc21	none
O=[N+]([O-])c1ccccc1N/N=C/c1cccc(O)c1O	none
Cc1ccccc1OCc1nnc(SCC(=O)Nc2ccc3c(c2)oc2ccccc23)n1C	PINK1 expr mod 13µM
N#Cc1c(NC(=O)/C=C/C(=O)O)sc2c1CCN(Cc1ccccc1)C2	GLS inh inconclusive, Vif-A3G inh inconclusive, Vif-APOBEC3F blk 25.1µM (no result: Epigenetic reg)
C=C(C)C(=O)Oc1ccc(N2C(=O)CCC2=O)cc1	Epigenetic reg 22.4µM, Vif-APOBEC3F blk inconclusive
COc1ccc(C(c2c(N)[nH]c(=S)[nH]c2=O)c2c(N)[nH]c(=S)[nH]c2=O)cc1	GLS inh 11.2µM
CCCCCCCCCCCCCCCC[n+]1ccc(/C=C/c2c[nH]c3ccccc23)c2ccccc21	none (no result: GLS inh, PINK1 expr mod, Epigenetic reg, Vif-APOBEC3F blk)
CCCNC(=O)Cn1c(=O)/c(=C/c2ccc(-c3cccc([N+](=O)[O-])c3)o2)s/c1=C\C(=O)C(C)(C)C	PINK1 expr mod inconclusive, Vif-APOBEC3F blk inconclusive (no result: Epigenetic reg)
Cc1onc(-c2ccccc2)c1C(=O)NCCN1Cc2ccccc2OC(c2ccsc2)C1 (stereo not drawn)	none (no result: GLS inh, Vif-A3G inh, Epigenetic reg, Vif-APOBEC3F blk)
COc1ccc(C(=O)OCC(=O)N2CCc3ccccc3C2)cc1OC	none (no result: Epigenetic reg)
N#CC(C#N)=C1SC(=Nc2ccccc2)C(=Nc2ccccc2)N1c1ccccc1	PINK1 expr mod 31.6µM (no result: Epigenetic reg)
Cc1ccc2nc(N3C(=O)C(O)=C(C(=O)c4ccc(C)o4)C3c3ccco3)sc2c1 (stereo not drawn)	GLS inh inconclusive, PINK1 expr mod inconclusive (no result: Epigenetic reg)
Cc1ccc(C2=NC(C(F)(F)F)(C(F)(F)F)c3c(n(-c4ccc(F)cc4)c(=O)[nH]c3=O)N2)cc1	PINK1 expr mod 40µM
